Source: PubChem BioAssay (NCI)
About 79,000 compounds went through this panel and 15% of them were active in at least one assay; those are over-represented in the sample as a whole. Activity calls are given as the source filed them. Rule as the data show it: active = growth inhibition above about 70%; inactive = the rest. Where a SMILES comes first, the peptide text is derived from it.

Assays:
[1] = NCI Yeast Anticancer Drug Screen. Data for the rad50 strain (AID 155);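 also: 0% = growth of vehicle-only cultures of the same strain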; conditions: S. cerevisiae rad50 strain growth inhibition; at 50.0 µM; stronger effect = higher value
How it was run: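 Inhibition values express reduced yeast growth in compound-treated cultures relative to vehicle-treated controls.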

[2] = NCI Yeast Anticancer Drug Screen. Data for the mec2-1 strain (AID 157); conditions: S. cerevisiae mec2-1 strain, at 50.0 µM, stronger effect = higher value
How it was run: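 Test agents were screened against the mec2-1 yeast strain, with defined DNA repair or cell cycle alteration. Growth was scored as inhibition against vehicle-only controls.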

[3] = NCI Yeast Anticancer Drug Screen. Data for the sgs1 mgt1 strain (AID 161);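 also: 0% = growth of cultures given vehicle only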; conditions: S. cerevisiae sgs1 mgt1 strain, at 50.0 µM, stronger effect = higher value
How it was run: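 Inhibition of yeast growth, normalised to vehicle-treated controls, is reported for a strain bearing genetic alterations in DNA damage repair.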

[4] = NCI Yeast Anticancer Drug Screen. Data for the cln2 rad14 strain (AID 165);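 also: 0% = growth equal to vehicle treated cultures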; conditions: S. cerevisiae cln2 rad14 strain, at 50.0 µM, stronger effect = higher value
How it was run: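 Growth of compound-exposed yeast (cln2 rad14 genotype) measured and expressed as inhibition relative to vehicle.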

[5] = NCI Yeast Anticancer Drug Screen. Data for the bub3 strain (AID 167); conditions: S. cerevisiae bub3 mutant strain, at 50.0 µM, stronger effect = higher value
How it was run: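 Steps: expose the mutant yeast strain to compound; grow alongside vehicle-treated cultures; measure growth; express inhibition against the vehicle cultures.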

[6] = NCI Yeast Anticancer Drug Screen. Data for the mlh1 rad18 strain (AID 175); conditions: S. cerevisiae mlh1 rad18 strain growth inhibition; at 50.0 µM; stronger effect = higher value
How it was run: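 In this whole-cell yeast screen, a strain with altered DNA damage repair is challenged with compound, and its growth is measured against matched vehicle-treated controls.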

Measured: growth inhibition

COC(=O)/C=C(/Nc1ccccc1C(=O)O)C(=O)OC
inactive: [1] -5.55% | [2] 20.1% | [3] -5.15% | [4] 2.85% | [5] -16.1% | [6] -21.1%

O=C(O)c1c(Cl)c(Cl)c(Cl)c(C(=O)O)c1Cl
inactive: [1] -2.05% | [2] 2.2% | [3] 7.25% | [4] -36.1% | [5] 5.85% | [6] 19.2%

Cc1cccc(NC(=O)c2c(Br)c(Br)c(Br)c(Br)c2C(=O)O)c1C
inactive: [1] 26.9% | [2] -18% | [3] 12.7% | [4] 2.85% | [5] 5.4% | [6] -4.3%

C#CCNC(=O)CCC(N)C(=O)O (configuration not stated)
inactive: [1] -0.1% | [2] -15.2% | [3] -14.8% | [4] 3.05% | [5] -11.8% | [6] 2.65%

COc1cc(O)c(OC)c(O)c1C(C)=O
inactive: [1] -3.5% | [2] -11.2% | [3] -17.4% | [4] -19.7% | [5] 2.25% | [6] -0.65%

CCOc1ccc(Cc2ccccc2)cc1
inactive: [1] -8.95% | [2] -23.9% | [3] -7% | [4] 1.5% | [5] -8.25% | [6] -5.35%

CC(=O)OCC1(C)CCC(C)CO1 (configuration not stated)
inactive: [1] -21.4% | [2] -4.45% | [3] 7.8% | [4] 15.2% | [5] 1.1% | [6] 7%

Cc1ccc(S(=O)(=O)/C(=C/c2ccccc2)CC(=O)c2ccccc2)cc1
inactive: [1] 9.05% | [2] 6.55% | [3] -22.1% | [4] -18.4% | [5] 11.1% | [6] 17%

N#CCCCCN1CCCC1
inactive: [1] 32.2% | [2] -8.7% | [3] 3.4% | [4] 12.7% | [5] 10.1% | [6] 9.05%

CCC(=O)CCc1ccc2ccccc2c1
inactive: [1] 22.2% | [2] 15.7% | [3] 10.9% | [4] -16.9% | [5] 23.5% | [6] 24.2%

N#CC(c1ccccc1)c1cccc(C(=O)O)c1 (configuration not stated)
inactive: [1] -16.9% | [2] -13.5% | [3] 5.6% | [4] -20.4% | [5] -25.9% | [6] 5.45%

CCS(=O)c1ncc2cnccn12 (configuration not stated)
inactive: [1] 2.35% | [2] 1.3% | [3] 15.4% | [4] -17.8% | [5] 8.3% | [6] -18.8%

CC(=O)c1c(N)n(C)c(=O)n(C)c1=O
inactive: [1] 36% | [2] 2.9% | [3] 3.55% | [4] -47.1% | [5] -14.6% | [6] 17.4%

Cc1ccc(-c2cs/c(=N\N=C3/CSC(=O)N3Cc3ccccc3)n2-c2cccc(C)c2)cc1
inactive: [1] 24.4% | [2] 1.2% | [3] -11.2% | [4] -4.3% | [5] 4.1% | [6] 22.2%

CCOC(=O)/C=C(/C)N
inactive: [1] -19.1% | [2] -7.25% | [3] -14.2% | [4] 8.45% | [5] 1.85% | [6] -0.75%

CC1(C)OC(=O)N=C1c1ccc(Cl)cc1
inactive: [1] -20.2% | [2] -10% | [3] -19.8% | [4] 12.5% | [5] -20% | [6] -12.2%

O=C(NCCCl)NCc1ccco1
inactive: [1] -6.6% | [2] 0.9% | [3] -3.55% | [4] -39.2% | [5] -4.85% | [6] -0.9%

OCC(O)C(O)C(O)c1nn(-c2ccc(Cl)cc2)c2nc3cc(Cl)c(Cl)cc3nc12 (configuration not stated)
inactive: [1] 1.85% | [2] -28.6% | [3] -33.9% | [4] 15.4% | [5] 4.4% | [6] 0.85%

COc1cc(/C=N/n2c(C)cc(C)c(C#N)c2=O)cc(OC)c1OC
inactive: [1] -11.9% | [2] 12.9% | [3] -3.4% | [4] 9.1% | [5] -1.05% | [6] -25.4%

CC(C)(C)C(=O)CC(=O)C(C)(C)C
inactive: [1] -3.9% | [2] -9.5% | [3] 2.25% | [4] -57.4% | [5] -2.8% | [6] -15.8%

CCOC(CNCc1ccc(OC)cc1)OCC
inactive: [1] -0.25% | [2] -3.1% | [3] 4% | [4] -2.05% | [5] 22.4% | [6] 7.6%

O=c1[nH]c(=O)n(C2CC(O)C(CO)O2)cc1NN=NCCCc1ccccc1 (configuration not stated)
inactive: [1] -21.8% | [2] -12.4% | [3] -8.5% | [4] 10.8% | [5] -11.3% | [6] -32.5%

c1ccc(CN2CCC(=NN3CCCCC3)CC2)cc1
inactive: [1] 19.9% | [2] -9.5% | [3] 23.2% | [4] 15.2% | [5] 17.9% | [6] -8.55%

COC(=O)c1ccccc1N=Cc1cc(Cl)ccc1O
active: [6] 88.2%
inactive: [1] 21.5% | [2] 23.1% | [3] 35.9% | [4] 6.1% | [5] 19.6%

Cc1ccc(S(=O)(=O)CCC(=O)c2ccccc2)cc1
inactive: [1] 9.3% | [2] 16% | [3] 0.95% | [4] 1.3% | [5] 3.25% | [6] 14.6%

COC(=O)c1nc(N)nc(C(=O)OC)c1C(=O)C(C)C
inactive: [1] 5.4% | [2] -10.7% | [3] -24.9% | [4] -13.4% | [5] -29% | [6] -1%

COc1ccc(CC2CCCNC2C(=O)O)cc1 (configuration not stated)
inactive: [1] -1.65% | [2] -13.2% | [3] -3.55% | [4] -38.7% | [5] -16.6% | [6] 10.8%

Cc1cc(C)c(CC#N)s1
inactive: [1] -25.2% | [2] -12.1% | [3] -1.65% | [4] -52.6% | [5] -15.4% | [6] -22.3%

NCCC(=O)OC1CCCc2c(O)c3c(c(O)c21)C(=O)c1ccccc1C3=O (configuration not stated)
active: [1] 98.8% | [2] 99.4% | [3] 99.4% | [4] 98.9% | [5] 98.8% | [6] 99.2%

Cc1nc(C)c(CC#N)s1
inactive: [1] -9.25% | [2] -10% | [3] -1.75% | [4] -15.1% | [5] -2% | [6] 13.7%

CC1=C(C(=O)Nc2ccccc2C)C(c2ccccc2C)C(C(=O)Nc2ccccc2C)=C(C)N1
inactive: [1] 67.2% | [2] 62.6% | [3] 51.8% | [4] 27.3% | [5] 64.3% | [6] 57.7%

CC(=O)Nc1ccc2nc(C)cc(Cl)c2c1
inactive: [1] 25.5% | [2] -3.45% | [3] 9.4% | [4] -8.8% | [5] 6.55% | [6] 4.35%

CN(C)c1ccccc1C(=O)NNC(=S)Nc1ccccc1
inactive: [1] 20.9% | [2] -1.75% | [3] 42.7% | [4] -13.1% | [5] 30.4% | [6] 19.4%

CC1=C(CCC#N)C(=O)C(CCC#N)C(C)(C)C1 (configuration not stated)
inactive: [1] 0.15% | [2] -8.65% | [3] -16.6% | [4] -29.6% | [5] -2.75% | [6] -7.9%

CNC(=O)/C=C/C1=CN2C(=O)c3ccc(C)c(O)c3NC(OC)C2C1 (configuration not stated)
active: [1] 91.5% | [2] 93.7% | [3] 93% | [4] 92.6% | [5] 92.3% | [6] 89.2%

Cc1ccc(C(=O)Oc2ccccc2)cc1N=NN(C)C
inactive: [1] -20.7% | [2] -49% | [3] -56.8% | [4] 25.5% | [5] -29.8% | [6] -24.1%

CCN(Cc1cc(Nc2ccnc3cc(Cl)ccc23)ccc1O)C(=O)N1CCN(C)CC1
inactive: [1] 10.7% | [2] 6.1% | [3] 20.5% | [4] 15.8% | [5] -7.55% | [6] 11.1%

COc1ccc(C(CC(=O)O)CC(=O)O)cc1[N+](=O)[O-]
inactive: [1] 0.75% | [2] -1.7% | [3] -2.1% | [4] -6.2% | [5] 15.9% | [6] 10.8%

Fc1ccc(Oc2nc3ccccc3nc2-c2ccccc2)cc1
inactive: [1] -3.35% | [2] 4.5% | [3] -2.15% | [4] 5.55% | [5] -9.4% | [6] 25.7%

CC(CCc1nc2ccccc2[nH]1)c1nc2ccccc2[nH]1 (configuration not stated)
inactive: [1] -18.6% | [2] 2.05% | [3] -0.8% | [4] 18.1% | [5] 14.8% | [6] 17.4%

Cc1c2ccccc2cc2c1ccc1c(Br)cccc12
inactive: [1] 10.1% | [2] -3.45% | [3] 21.3% | [4] 25.8% | [5] 12.1% | [6] 5.8%

COC(=O)C(NC(=O)C(NC(=O)C(N)C(C)C)C(C)C)C(C)C (stereo not drawn) (H-Val-Val-Val-OMe; configuration not given here)
inactive: [1] 5.3% | [2] 20.6% | [3] 5.4% | [4] -11.7% | [5] -3.4% | [6] -9.5%
